Results from PubChem BioAssay.
Inconclusive results are not listed. Activity calls are given as the source filed them.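 How the source made its calls, unless noted: active means growth inhibition above 25% in both replicates, a cutoff set 3 SD above the mean; inconclusive means above 25% in only one replicate; inactive means the rest.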

How the values were obtained:
[1] = Her2 expression decrease, cell viability multiplex – SKBR3 breast tumor cells, AlphaScreen, ATP viability, primary screen (AID 461;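 active means Her2 level under about 52% in both replicate screens, with viability over 70% of control, limit read from the data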;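 on Her2 level: lower value means less Her2 protein in the cells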;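 on viability: percent of carrier control wells set as 100% viability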); conditions: SKBR3 Her2 protein level, 18-24 h, measured here: SKBR3 viability, ATP luminescence, at 10 µM
[2] = target: Receptor tyrosine-protein kinase erbB-2 (Homo sapiens) (UniProt P04626); assay: as above; conditions: 18-24 h, at 10 µM, stronger effect = lower value
[3] = reduced viability of SK-BR-3 breast cancer cells – cell-based, 24 h, human, pilot screen (AID 572;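 active means viability at or below 10% of carrier control in both of two separate runs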;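 further: compound exposure lasted between 18 and 24 h rather than exactly 24 h; 100% = carrier-treated control wells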); conditions: SK-BR-3 viability, CellTiter-Glo luminescence, at 10 µM, stronger effect = lower value
[4] = HUVEC growth inhibition – cell-based, human, primary screen (AID 575;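 active means viability at or below 30% in both replicate assays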;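 further: 100% = median of untreated cell wells with 0.1% DMSO on each plate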); conditions: HUVEC proliferation, CellTiter-Glo luminescence, 72 h; at 10 µM; stronger effect = lower value
[5] = H69AR cell proliferation blockers – human, duplicate replicates, primary screen (AID 580;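 active means viability at or under a set limit in both replicates, limit being median viability minus 3 SD, cut at about 48% in these data, passing the limit was not always enough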;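 further: 100% = mean luminescence of untreated wells and 0% = no signal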); conditions: H69AR lung tumor cells viability, ATP luminescence, 72 h; at 10 µM; stronger effect = lower value
[6] = MRP1 drug-resistance reversers in H69AR cells – cell-based, doxorubicin co-treatment, pilot screen (AID 601;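 active means viability loss from added drug above about 55%, and viability with drug at most 40%, in both replicates, limit read from the data, passing the limit was not always enough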); conditions: CellTiter-Glo, 72 h, at 10 µM; for differential viability (reversal): stronger effect = higher value
[7] = yeast transport mutant growth inhibition pilot in 384-well plates, post-Golgi transport modulator project (AID 636; in the data active means inhibition above about 31%); conditions: absorbance 615 nm, about 18 h, stronger effect = higher value
[8] = growth suppression of yeast trafficking mutant, preliminary HTS, modulators of trafficking downstream of Golgi apparatus project, 1536-format plate, OD 615 nm (AID 637; in the data active means inhibition above about 30%); conditions: yeast transport mutant growth, absorbance 615 nm, 18 h; stronger effect = higher value
[9] = S. cerevisiae growth inhibition in permissive medium (OD615), pilot counter-assay for S. cerevisiae lifespan shortening project, permissive growth control (AID 705); conditions: OD615, 24 h, at 10 µM, stronger effect = higher value
[10] = S. cerevisiae growth inhibition in restrictive medium, OD615, pilot screen, restrictive growth control, yeast lifespan reduction project (AID 706;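 active means growth inhibition above a set limit, 3 SD over mean compound inhibition, in both replicates, cut at about 43% in these data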;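 further: modified DeaD lifespan yeast strain shifted to restrictive glucose medium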); conditions: OD615, 48 h, at 10 µM, stronger effect = higher value
[11] = doxorubicin toxicity protection in MRP-1 cells – H69AR cells, CellTiter-Glo, duplicate, MRP-1 activator project, pilot screen (AID 807;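 active means viability increase at or above a cutoff of the median across tested compounds plus 3 SD, cut at about 8.5% in these data, passing the limit was not always enough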;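 further: compound pretreatment 18-22 h then 72 h combined with doxorubicin; 0% = doxorubicin alone and 100% = vehicle without doxorubicin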); conditions: H69AR viability with doxorubicin, CellTiter-Glo luminescence; at 10 µM; stronger effect = higher value
[12] = viability of HCT116 without oncogenic beta-catenin – human colon tumor cells, pilot screen (AID 823;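 active means cell viability at or below a set limit in both duplicate runs, the limit being the all-compound median minus 4 SD, cut at about 23% in these data, passing the limit was not always enough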;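 further: 0% = wells killed by 20 µM Hyamine and 100% = untreated DMSO cell wells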); conditions: HCT116 beta-catenin knockout viability, CellTiter-Glo, 60 h; at 10 µM; stronger effect = lower value
[13] = viability of PTEN-null HCT116 cells – cell-based, HCT116 clonal line, CellTiter-Glo, pilot screen (AID 824;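 active means viability at or below 27.92% in each of two runs, the all-compound median minus 4 SD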;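 further: 0% = 20 µM Hyamine control and 100% = vehicle cell control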); conditions: HCT116 PTEN-deleted viability, 60 h, at 10 µM, stronger effect = lower value
[14] = RAM pathway blockade in budding yeast – dse1pr::URA3 reporter, 5-FOA selection, pilot screen (AID 869;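 active means inhibition over a set limit, the all-compound mean plus 3 SD, in both replicate runs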;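 further: 0% = DMSO wells with no growth and 100% = 10 µM 1-NA-PP1 with full growth; RAM network block rescues cells from 5-FOA so hits raise OD615 growth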); conditions: S. cerevisiae dse1pr::URA3 5-FOA growth, OD615, 2 d; at 10 µM; stronger effect = higher value; strain carries analog-sensitive mutant Cbk1 kinase
[15] = RAM signaling pathway blockade in yeast – S. cerevisiae, Pdr1DBD-CYC8 efflux-inhibited sensitized strain, primary screen (AID 1298;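 active means RAM network inhibition above 8.4% in each of two replicates, 3 SD over the compound average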;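 further: 0% = DMSO untreated cells without growth and 100% = 10 µM 1-NA-PP1 full growth; higher means more yeast growth rescued from 5-FOA killing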); conditions: S. cerevisiae cbk1-as DSE1-URA3 strain, 5-FOA growth OD615, 2 d; at 50 µM; stronger effect = higher value
[16] = H69AR cells + 2 uM doxorubicin, measured here: viability with 2 uM doxorubicin, stronger effect = lower value
[17] = H69AR cells, compound alone cytotoxicity

Sequence of Receptor tyrosine-protein kinase erbB-2 (Homo sapiens) (P04626 whole entry, looked up): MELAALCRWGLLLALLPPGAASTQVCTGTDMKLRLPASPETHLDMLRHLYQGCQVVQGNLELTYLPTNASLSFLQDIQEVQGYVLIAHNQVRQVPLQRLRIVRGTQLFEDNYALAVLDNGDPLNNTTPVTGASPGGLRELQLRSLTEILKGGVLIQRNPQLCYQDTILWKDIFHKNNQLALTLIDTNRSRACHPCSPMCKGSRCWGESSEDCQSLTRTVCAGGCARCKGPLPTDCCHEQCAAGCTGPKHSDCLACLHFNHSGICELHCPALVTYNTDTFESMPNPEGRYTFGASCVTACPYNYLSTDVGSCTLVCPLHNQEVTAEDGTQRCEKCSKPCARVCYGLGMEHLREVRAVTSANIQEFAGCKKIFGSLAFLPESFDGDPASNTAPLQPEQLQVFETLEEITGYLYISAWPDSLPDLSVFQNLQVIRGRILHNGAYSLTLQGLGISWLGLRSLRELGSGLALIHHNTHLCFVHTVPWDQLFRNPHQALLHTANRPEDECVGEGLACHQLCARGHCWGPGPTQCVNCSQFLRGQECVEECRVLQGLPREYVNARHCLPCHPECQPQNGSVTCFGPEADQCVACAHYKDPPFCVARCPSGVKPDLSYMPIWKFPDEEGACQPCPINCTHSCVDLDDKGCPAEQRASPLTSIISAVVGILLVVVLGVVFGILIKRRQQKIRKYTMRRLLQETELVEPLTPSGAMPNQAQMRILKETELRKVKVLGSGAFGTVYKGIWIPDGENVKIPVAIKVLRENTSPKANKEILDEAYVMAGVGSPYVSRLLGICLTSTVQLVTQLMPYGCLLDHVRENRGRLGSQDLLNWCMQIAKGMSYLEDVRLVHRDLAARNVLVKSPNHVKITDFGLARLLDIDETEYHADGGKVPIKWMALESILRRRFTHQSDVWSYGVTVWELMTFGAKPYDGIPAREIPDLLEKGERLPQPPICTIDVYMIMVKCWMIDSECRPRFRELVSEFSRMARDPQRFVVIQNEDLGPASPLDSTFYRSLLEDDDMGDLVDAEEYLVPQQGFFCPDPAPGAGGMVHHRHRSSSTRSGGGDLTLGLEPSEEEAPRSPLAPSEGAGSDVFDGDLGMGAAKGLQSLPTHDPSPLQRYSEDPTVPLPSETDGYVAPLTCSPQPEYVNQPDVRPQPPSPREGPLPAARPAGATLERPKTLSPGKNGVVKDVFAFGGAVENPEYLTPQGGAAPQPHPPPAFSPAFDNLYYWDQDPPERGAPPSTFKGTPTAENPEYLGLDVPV

Row | SMILES | viability [1] [%] | Her2 level [2] | viability [3] | viability [4] | viability [5] | differential viability (reversal) ([6]; H69AR cells + 2 uM doxorubicin) | viability [6, 16] [%] | viability [6, 17] [%] | inhibition [7] | inhibition [8] | growth inhibition [9] | growth inhibition [10] | viability increase [11] | viability [12] | viability [13] | inhibition [14] | RAM network inhibition [15]
1 | COCCN(CCOC)c1ncnc2c1cnn2-c1ccccc1 | 112 | 99% (inactive) | 112% (inactive) | 88.4% (inactive) | 86.6% (inactive) | -6.92% (inactive) | 93.5 | 86.6 | -4.8% (inactive) | 4.33% (inactive) | -5.8% (inactive) | 1.92% (inactive) | 1.43% (inactive) | 107% (inactive) | 98.5% (inactive) | 0.505% (inactive) | 3.39% (inactive)
2 | O=C(Nc1ccc(N2C(=O)C3C4C=CC(C4)C3C2=O)cc1)Nc1nncs1 (stereo not drawn) | 92 | 108% (inactive) | 92% (inactive) | 96.2% (inactive) | 87.8% (inactive) | 2.15% (inactive) | 85.6 | 87.8 | -3.47% (inactive) | 0.83% (inactive) | -7.11% (inactive) | 6.49% (inactive) | -1.28% (inactive) | 97.6% (inactive) | 95.3% (inactive) | 0.53% (inactive) | 3.5% (inactive)
3 | Cc1ccc2oc(=O)c3cnn(CC(=O)N4CCCc5ccccc54)c3c2c1 | 100 | 98.5% (inactive) | 100% (inactive) | 89.8% (inactive) | 74.8% (inactive) | 13.9% (inactive) | 60.9 | 74.8 | -2.67% (inactive) | -0.82% (inactive) | -12.4% (inactive) | -5.59% (inactive) | -3.17% (inactive) | 91.3% (inactive) | 82.3% (inactive) | 3.85% (inactive) | 6.86% (inactive)
4 | O=C(NCCN1CCOCC1)c1ccc2c(c1)N(Cc1ccccc1F)C(=O)CS2 | 94 | 100% (inactive) | 94% (inactive) | 95% (inactive) | 92.6% (inactive) | -7.79% (inactive) | 100 | 92.6 | -6.4% (inactive) | 1.59% (inactive) | 7.73% (inactive) | 7.02% (inactive) | 1.73% (inactive) | 102% (inactive) | 102% (inactive) | 1.9% (inactive) | 1.89% (inactive)
5 | CCOCCCNC(=O)C(NC(=O)c1ccccn1)c1ccc(C)cc1 (stereo not drawn) | 94.5 | 120% (inactive) | 94.5% (inactive) | 104% (inactive) | 106% (inactive) | 8.57% (inactive) | 97.3 | 106 | -2.6% (inactive) | 1.9% (inactive) | -4.42% (inactive) | 1.57% (inactive) | -0.13% (inactive) | 108% (inactive) | 97.3% (inactive) | 0.07% (inactive) | 0.36% (inactive)
6 | CCOc1cccc(C(=O)N2CCCCC2c2cccnc2)c1 (stereo not drawn) | 98.5 | 96.5% (inactive) | 98.5% (inactive) | 101% (inactive) | 110% (inactive) | 10.3% (inactive) | 99.6 | 110 | -0.93% (inactive) | -1.13% (inactive) | -4.46% (inactive) | -2.66% (inactive) | -1.99% (inactive) | 101% (inactive) | 95.2% (inactive) | 0.635% (inactive) | 1.95% (inactive)
7 | COc1ccccc1-c1cc2nc(C)c(CCC(=O)NCc3ccco3)c(C)n2n1 | 80 | 88% (inactive) | 80% (inactive) | 88% (inactive) | 89.9% (inactive) | 1.59% (inactive) | 88.3 | 89.9 | -2.69% (inactive) | 0.33% (inactive) | -2.34% (inactive) | -6.24% (inactive) | -3.72% (inactive) | 97.2% (inactive) | 98.1% (inactive) | 1.53% (inactive) | 4.36% (inactive)
8 | COc1cccc(NC(=O)c2nc3nc(C)cc(C(F)F)n3n2)c1 | 100 | 106% (inactive) | 100% (inactive) | 93.9% (inactive) | 84% (inactive) | -2.74% (inactive) | 86.8 | 84 | 1.47% (inactive) | 4.5% (inactive) | -11.3% (inactive) | -11.1% (inactive) | 1.69% (inactive) | 107% (inactive) | 101% (inactive) | 0.62% (inactive) | -0.33% (inactive)
9 | Cc1cc(C)n2c(SCCN3C(=O)c4ccccc4C3=O)nnc2n1 | 90.5 | 95% (inactive) | 90.5% (inactive) | 111% (inactive) | 105% (inactive) | 11.1% (inactive) | 94 | 105 | -0.51% (inactive) | 7.17% (inactive) | -7.84% (inactive) | -8.13% (inactive) | -0.7% (inactive) | 102% (inactive) | 98.6% (inactive) | 2.08% (inactive) | 1.64% (inactive)
10 | CCOc1ccc(N(CC(=O)Nc2ccc(F)c(F)c2)S(=O)(=O)c2c(C)noc2C)cc1 | 83.5 | 80% (inactive) | 83.5% (inactive) | 54% (inactive) | 65.8% (inactive) | 1.49% (inactive) | 64.3 | 65.8 | -4.4% (inactive) | -1.31% (inactive) | -11.3% (inactive) | -9.45% (inactive) | -3.6% (inactive) | 93% (inactive) | 88.7% (inactive) | 2.33% (inactive) | 4.77% (inactive)
11 | O=C(NCc1ccc2c(c1)OCO2)C1CCCN(S(=O)(=O)c2cccc3cccnc23)C1 (stereo not drawn) | 95.5 | 85% (inactive) | 95.5% (inactive) | 70% (inactive) | 83.3% (inactive) | 5.17% (inactive) | 78.1 | 83.3 | -4.93% (inactive) | 4% (inactive) | -10.4% (inactive) | -10.5% (inactive) | -2.13% (inactive) | 84.9% (inactive) | 80.7% (inactive) | 0.32% (inactive) | 5.25% (inactive)
12 | CCOC(=O)/C(C#N)=C(/C)c1ccc(OC)cc1 | 96 | 104% (inactive) | 96% (inactive) | 110% (inactive) | 102% (inactive) | 5.39% (inactive) | 96.2 | 102 | -2.53% (inactive) | -7.74% (inactive) | -14.7% (inactive) | -5.52% (inactive) | 0.09% (inactive) | 99.5% (inactive) | 99% (inactive) | 1.11% (inactive) | 3.87% (inactive)
13 | Cc1ccc(S(=O)(=O)NCCOC(=O)Nc2sc(=S)n(C)c2C)cc1 | 75.5 | 96.5% (inactive) | 75.5% (inactive) | 90% (inactive) | 101% (inactive) | 7.26% (inactive) | 94.1 | 101 | -2.84% (inactive) | 14.9% (inactive) | 6.39% (inactive) | 23.1% (inactive) | -3.78% (inactive) | 115% (inactive) | 88.2% (inactive) | 1.25% (inactive) | 1.73% (inactive)
14 | CC(CC(=O)NC1CCSC1=O)c1ccccc1 (stereo not drawn) | 97 | 87.5% (inactive) | 97% (inactive) | 89.2% (inactive) | 113% (inactive) | 1.77% (inactive) | 111 | 113 | -4.32% (inactive) | 0% (inactive) | 3.53% (inactive) | 6.91% (inactive) | 2.46% (inactive) | 96.5% (inactive) | 95.9% (inactive) | 0.235% (inactive) | 1.17% (inactive)
15 | CC(=O)c1cc2c(cc1NC(=O)CN1CCN(C(=O)c3ccco3)CC1)OCO2 | 90 | 120% (inactive) | 90% (inactive) | 92.5% (inactive) | 86.3% (inactive) | -3.21% (inactive) | 89.5 | 86.3 | -5.47% (inactive) | -3.5% (inactive) | 0.565% (inactive) | -17.1% (inactive) | -3.21% (inactive) | 98.2% (inactive) | 97% (inactive) | 2.79% (inactive) | 0.37% (inactive)
16 | Cc1cc(OCC(=O)NCCO)cc(C)c1Cl | 99 | 120% (inactive) | 99% (inactive) | 76% (inactive) | 96.4% (inactive) | 8.84% (inactive) | 87.6 | 96.4 | 1.56% (inactive) | -1.67% (inactive) | -15% (inactive) | 0.385% (inactive) | -0.21% (inactive) | 99.1% (inactive) | 99.6% (inactive) | 1.37% (inactive) | 6.24% (inactive)
17 | COc1ccc(NC(=O)C2CCCCN2S(=O)(=O)c2ccc(F)cc2)cc1 (stereo not drawn) | 91 | 93% (inactive) | 91% (inactive) | 91.4% (inactive) | 89.2% (inactive) | -12.1% (inactive) | 101 | 89.2 | -7.47% (inactive) | 1% (inactive) | -18.5% (inactive) | -18.4% (inactive) | -1.3% (inactive) | 83.5% (inactive) | 88% (inactive) | 1.19% (inactive) | 5.45% (inactive)
18 | CCCNC(=O)CS(=O)(=O)Cc1nc(-c2cccc(OC)c2)oc1C | 86 | 90.5% (inactive) | 86% (inactive) | 109% (inactive) | 87.7% (inactive) | -3.96% (inactive) | 91.7 | 87.7 | -0.53% (inactive) | 8.2% (inactive) | 7.42% (inactive) | -2.08% (inactive) | -0.31% (inactive) | 93.1% (inactive) | 87% (inactive) | 0.365% (inactive) | -0.47% (inactive)
19 | O=C(c1ccc2c(c1)OCCO2)N1CCCCC1 | 117 | 97% (inactive) | 117% (inactive) | 91.8% (inactive) | 101% (inactive) | -1.2% (inactive) | 102 | 101 | -0.91% (inactive) | 0.17% (inactive) | 3.7% (inactive) | 6.82% (inactive) | -1.22% (inactive) | 97.2% (inactive) | 97.4% (inactive) | 0.88% (inactive) | 5.28% (inactive)
